# Autofluor counter: flagged as autofluorescent in microsphere protease counterscreen | compound autofluorescence counterscreen, microsphere flow cytometry; active compounds read high | fluorescence intensity (no concentration beside the values) | hit rate 3.1% among 360,000; in the data active means fluorescence intensity above about 16000; inconclusive means no clear call, values can overlap the other calls
# MazF activator: activators of E. coli MazEF toxin-antitoxin RNase, primary screen, biochemical, fluorescence, uHTS. FAM/BHQ RNA-DNA oligo cleavage fluorescence, 5 h. hit rate 0.32% among 350,000. activation, % at 20 µM; in the data active means activation above about 50%
# BoNT-A LC inh2: BoNT/A light chain protease inhibitors, primary screen, biochemical, flow cytometry, MLPCN library; hit rate 0.17% among 360,000; Botulinum neurotoxin type A light chain protease (Clostridium botulinum A str. ATCC 3502); multiplex microsphere protease substrate cleavage; AID 588499, 2011; inhibition, % at 10 µM; further: plate controls were buffer without enzyme for full effect and enzyme alone for no effect
# Anthrax LF inh2: Bacillus anthracis LF protease inhibitors, primary screen, biochemical, multiplex microsphere, MLPCN library | AID 588501, 2011 | inhibition, % at 10 µM | hit rate 0.12% among 360,000 | multiplex microsphere protease cleavage assay | Lethal factor (Bacillus anthracis), P15917; further: plate controls were buffer without enzyme for full effect and enzyme alone for no effect
# BoNT-F LC inh: BoNT/F light chain protease inhibitors, primary screen, biochemical, flow cytometry, MLPCN library; hit rate 0.22% among 360,000; Multiplex microsphere protease cleavage assay; inhibition, % at 10 µM; Botulinum neurotoxin type F light chain protease (Clostridium botulinum); in the data active means inhibition above about 35%, passing the limit was not always enough; inconclusive means no clear call, values can overlap the other calls; further: plate controls were buffer without enzyme for full effect and enzyme alone for no effect
# Numbers without * were called inactive; ? = inconclusive; . = no result given. Most compounds without a hit are left out; they make up all but 3.7% or so of the library. Unless noted, no stated cut-off is given here; in the data, active means inhibition above about 30%; inconclusive means no clear call, values can overlap the other calls; inactive means below that.
SMILES,Autofluor counter,MazF activator,BoNT-A LC inh2,Anthrax LF inh2,BoNT-F LC inh
Cc1ccc(N(c2ncnc(N)c2[N+](=O)[O-])C2CCCCC2)cc1,23258*,4,0,0,1
CN(C)C=Nc1nonc1-c1ccccc1,6004,8,-1,-8,1
CCOc1cc(CNn2nnnc2N)ccc1OCC(=O)NC(C)(C)C,16985*,2,-2,0,-4
O=c1cc(-c2ccccc2)[nH]n1-c1ccccc1,3612,5,0,-9,2
CCCCCCCN1C/C=C\C(c2ccc(OC)cc2)N(Cc2ccc(F)cc2)C(=O)[C@H]1Cc1ccccc1 (stereo not given in full),3865,-8,-1,-7,-11
Cc1ccc(NC(=S)N2CCC(N(C)CC3CCCO3)CC2)c(C)c1 (stereo not given),19642*,-5,10,2,12
CCOC(=O)c1ccc(NC(=O)CN2C(=O)CSCC2=O)cc1,2437,-7,0,2,-5
C=CCn1cnc2c(nnn2Cc2ccc(F)cc2)c1=O,5869,1,1,-6,2
CCNC(=O)CC1C(=O)N(c2ccc(C)cc2)C(=O)N1CCc1ccc(OC)c(OC)c1 (stereo not given),9404,3,1,1,8
COc1cccc(CNc2ccc(N3CCC(C)CC3)cc2)c1OC,19533*,0,3,-4,-5
CCCN1C(=O)/C(=C/c2c(NCCCOCC)nc3c(C)cccn3c2=O)SC1=S,3642,295*,1,-1,-8
COC(=O)c1cn(C(=O)c2ccc(C)cc2)c2ccccc12,2725,-6,0,-2,-4
CC1(C(=O)Nc2nnc(C(C)(C)C)s2)Cc2ccccc2C(=O)O1 (stereo not given),11347,6,-1,-1,-12
O=C(CCCc1nc(-c2ccccc2Cl)no1)NCc1cccnc1,9300,2,0,-4,3
C=C(C)CSc1nc2sc3c(c2c(=O)n1C1CCCCC1)CCN(C)C3,7245,7,33*,13,-4
CCC(C)C(NC(=O)CCC(=O)OCC(=O)[C@@]1(O)CCC2[C@@H]3CCC4=CC(=O)C=C[C@]4(C)C3[C@@H](O)C[C@@]21C)C(=O)O (stereo not given in full),3703,5,0,-8,15
COc1ccccc1-c1nn2c(-c3ccco3)nnc2s1,21284*,-7,3,2,4
Nc1c(N2CCOCC2)cc(Cl)c2nonc12,23187*,-3,?,-2,-3
Cn1c(/C(C#N)=C(\O)c2ccc(S(=O)(=O)N3CCCCC3)cc2)nc2ccccc21,23146*,9,1,-2,0
O=C(NCCNC(=O)C(F)(F)F)c1ccncc1,?,0,0,?,9
O=C(NC(=S)Nc1cnc2ccccc2c1)c1ccccc1,4460,2,1,-7,-8
CC1=NC(=O)C(N=Nc2cccc(O)c2)N1c1ccccc1 (stereo not given),16879*,0,-4,-9,-6
COc1ccc(/C(O)=C(\C#N)c2nc3ccccc3n2C)cc1OC,21521*,2,?,2,5
O=C(CSc1nnc(SCc2cccc3ccccc23)s1)N/N=C/c1c[nH]c2ccccc12,2066,-15,1,-1,0
Cc1ccc(N=C2SC(C(=O)Nc3ccc(OC(F)(F)F)cc3)C(N)=C2C(=O)Nc2c(C)cc(C)cc2C)cc1 (stereo not given),2155,9,0,-1,-4
SMILES,Autofluor counter,MazF activator,BoNT-A LC inh2,Anthrax LF inh2,BoNT-F LC inh
Cc1ccc(S(=O)(=O)N(C)c2nc3ccccc3[nH]c2=S)cc1,5879,-10,1,2,2
COc1cccc(-c2nnc3sc(-c4ccccc4)nn23)c1,20646*,7,?,1,-2
CC1Cn2c(nc(=O)c3c2NCN(CCc2ccccc2)C3)S1 (stereo not given),3785,5,0,-1,-3
CCn1c(C)cc(C)c(C#N)c1=O,3606,-20,-1,-4,-4
O=C(c1ccc(F)cc1)C1CCN(S(=O)(=O)c2ccccc2)CC1,4358,14,-1,-1,-2
COC(=O)C1=C(C)NC(C)=C(C(=O)OC)C1c1ccc(N(C)C)cc1,23084*,6,?,0,-2
Cc1nc(NC(C)c2ccccc2)c2c3c(sc2n1)CCC3 (stereo not given),16604*,-1,-1,4,-2
CCOc1ccccc1C(=O)OCC(=O)Nc1ncc(C(F)(F)F)cc1Cl,21522*,-4,-6,0,-6
COc1cccc(NC(=O)COC(=O)CCCc2c[nH]c3ccccc23)c1,22839*,8,3,-3,-2
CCN(CC)CCCN(Cc1cc2cc(OC)c(OC)cc2[nH]c1=O)C(=O)Nc1ccccc1,22160*,10,0,-9,-1
CC(C)NC(=O)/C=C/C(=O)O,4027,4,0,-5,4
CCN1CCN(C(=O)c2ccc(CS(=O)(=O)Cc3ccccc3F)o2)CC1,25125*,7,-3,-1,-4
CCOc1ccc(N(C)C(=O)CCc2nnc3ccc(N4CCCCC4)nn23)cc1,5255,3,-1,-3,3
O=C(OCC(F)(F)C(F)F)c1ccccc1C(=O)Oc1ccc(F)cc1F,20051*,-9,?,0,3
CCN1C(=O)C(CC(=O)Nc2ccc(OC)cc2)N(Cc2cccs2)C1=S (stereo not given),16912*,7,?,-2,-4
O=C(NCc1cccs1)c1csc([C@@H]2O[C@H](CO)[C@H](O)[C@H](O)[C@H]2O)n1,4097,.,0,-6,-2
Cc1c(NC(=O)CC(=O)Nc2c(C)n(C)n(-c3ccccc3)c2=O)c(=O)n(-c2ccccc2)n1C,7785,0,1,1,0
Cc1ccc(S(=O)(=O)N2CCC(=O)CC2)cc1,5692,3,-3,0,-5
N/C(Cc1ccc(Cl)cc1)=N\OC(=O)c1ccccc1,4345,3,1,-1,42*
COC(=O)c1cn(CCOc2ccc(C)cc2)c2ccccc12,22793*,-1,-2,-3,-3
O=C(NCCCCNC(=O)c1ccc(Br)s1)c1ccc(Br)s1,20047*,4,?,0,-1
Cc1cccc(CN2C(=O)N/C(=C/c3ccc(C)s3)C2=O)c1,4135,190*,4,-2,-1
CC1=NN(C(N)=S)C(=O)C1N=Nc1ccc(Cl)cc1Cl (stereo not given),.,-1,.,.,.
COc1cc(/C=N/NC(=O)c2cccnc2)ccc1OC(=O)c1cc(OC)c(OC)c(OC)c1,5174,4,0,-3,11
CCC1CCCCN1Cc1ccc(N)cc1 (stereo not given),4121,-2,0,1,-7
